# Data published in PubChem BioAssay AID1508602 (The Scripps Research Institute Molecular Screening Center, 2020).
# Screen size: about 650,000 compounds; about 6,800 (1%) were called active. Shown is part of a subset that was picked to be rich in actives. Values without a mark were called inactive. No stated cut-off is given here; in the data, active means activation above about 4.9%; inactive means the rest.
# Target: G-protein coupled receptor 151 (Homo sapiens) (UniProt Q8TDV0)
# Test: activates the human receptor GPR151, primary screen, cell-based, PathHunter beta-arrestin, luminescence (AID 1508602);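 further: 0% = median of compound wells and 100% = cells with positive control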
# Settings: PathHunter beta-arrestin GPR151 cells, at 11.2 µM, hits give high values
# G-protein coupled receptor 151 (Homo sapiens), sequence (Q8TDV0 whole entry, looked up): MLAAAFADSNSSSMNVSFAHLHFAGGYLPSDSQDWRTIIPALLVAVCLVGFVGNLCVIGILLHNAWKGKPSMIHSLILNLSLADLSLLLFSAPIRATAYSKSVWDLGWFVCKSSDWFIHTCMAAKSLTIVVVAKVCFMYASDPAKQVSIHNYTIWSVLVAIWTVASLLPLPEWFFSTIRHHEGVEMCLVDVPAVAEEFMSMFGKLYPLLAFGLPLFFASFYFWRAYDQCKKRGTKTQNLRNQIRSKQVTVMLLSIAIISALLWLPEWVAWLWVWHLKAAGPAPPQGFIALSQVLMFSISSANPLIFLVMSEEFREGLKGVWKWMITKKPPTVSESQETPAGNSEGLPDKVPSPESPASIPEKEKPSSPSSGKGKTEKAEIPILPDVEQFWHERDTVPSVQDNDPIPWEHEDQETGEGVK
row,SMILES,activation
1,Nc1cccc(-c2ncc(C(=O)NC3CC3)s2)c1,-0.0842%
2,O=C(Nc1ccncc1NC(=O)c1ccco1)c1ccco1,0.598%
3,CCOCCn1c(=O)c2c(nc3n2CCCN3c2ccc(Br)cc2)n(C)c1=O,0.326%
4,CCCC(C)NS(=O)(=O)c1ccc(OCC(=O)OC)cc1 (stereo not drawn),0.348%
5,Cc1nc(NC(=O)CSc2nnc3c(C)cc4cc5c(cc4n23)OCCO5)sc1C,0.827%
6,CCOc1ccc(/C=C2N=C(/C=C\c3cccc([N+](=O)[O-])c3)OC/2=O)cc1,-1.22%
7,CCNc1nc2ccc(C(=O)Nc3ccc(NC(C)=O)cc3)cc2s1,-3.46%
8,COc1cc(/C=N/NC(=O)c2cccs2)cc(OC)c1OC,-1.73%
9,Cc1cccc(CNc2nc3nc(C)cc(C)n3n2)c1,-0.819%
10,CCOc1nn(CC)cc1-c1nnc(SCC(=O)NC)n1C,1.61%
11,N#C/C(=C/c1ccc(Br)o1)C(=O)NCCc1c[nH]c2ccccc12,0.189%
12,CCCCn1c(N)c(N(CC(C)C)C(=O)CCC(=O)O)c(=O)[nH]c1=O,-0.868%
13,O=C(Nc1ccc2oc(-c3ccc(F)cc3)nc2c1)c1ccc([N+](=O)[O-])cc1,0.435%
14,CCOC(=O)c1ccc(NC(=O)c2ncn(-c3ccccc3)n2)cc1,5.91% (active)
15,CCOC(=O)C1=CN(C)C=C(C(=O)OCC)C1c1ccc(OC)c(Br)c1,-0.344%
16,COCCCNCc1c(C(=O)O)n(Cc2ccccc2F)c2cc(OC)ccc12,1.64%
17,CC(C)[C@@H](N)Cn1nc(-c2cccs2)ccc1=O,0.507%
18,COc1ccc(NC(=O)CSc2nc(=O)n(CCCN(C)C)c3c2CCC3)cc1OC,-0.304%
19,COc1ccc(CN(N=Nc2nonc2C)c2nonc2C)cc1,-0.147%
20,O=C1NC(=O)c2cc(N3C(=O)c4cccc([N+](=O)[O-])c4C3=O)ccc21,-0.912%
21,O=C(N/N=C/c1cc(Cl)ccc1O)c1cc(-c2ccccc2)n[nH]1,5.58% (active)
22,CCCCc1ccc(NC(=O)CN2C(=O)C(C)SC(C)C2=O)cc1 (stereo not drawn),6.11% (active)
23,Cc1nc(-c2cccc(NC(=O)C3CC(=O)c4ccccc43)c2)cs1 (stereo not drawn),7.17% (active)
24,CC1(c2ccc3ccccc3c2)NC(=O)N(CC(N)=O)C1=O (stereo not drawn),-0.0365%

row,SMILES,activation
1,Cc1ccc(C2=CC(c3ccccc3F)n3nnnc3N2)cc1 (stereo not drawn),0.122%
2,CC(=O)Nc1cccc(-c2cnc3[nH]c(=O)n([C@@H](C)c4ccccc4)c3n2)c1,0.0611%
3,COC(=O)CN1C(=O)c2cccnc2Oc2ccc(C)cc21,-1.68%
4,CC1=NN(c2cccc(Cl)c2)C(=O)/C1=C\c1ccc(F)cc1,-0.302%
5,COc1ccc(CCNc2cc(C)nc3ncnn23)cc1,-0.69%
6,O=C(NC1CC1)c1ccc(-c2cccc(C(=O)NCc3ccccc3)n2)cc1,-1.55%
7,CCN(CC)C(=O)Cn1cnc2sc(C(=O)NCc3ccc(Cl)cc3)c(C)c2c1=O,0.437%
8,CCCn1ncc(CN2CCN(C3CCN(C(C)C)CC3)C(CCO)C2)c1C (stereo not drawn),1.43%
9,CC(C)(C)C(=O)CSc1nc2c(sc(=S)n2CCc2ccccc2)c(=O)n1Cc1ccco1,-0.941%
10,O=C(CN1CCOCC1)Nc1c(Cl)cc(Cl)cc1Cl,8.12% (active)
11,Cc1ccc(CNC(=O)CN(C)S(=O)(=O)c2ccccc2)cc1,-0.21%
12,Cc1nnc(C)n1/N=C/c1ccc(Br)cc1,0.537%
13,Cc1cc(=O)[nH]c(NCCC(=O)O)n1,0.811%
14,Cc1ccc(NC(=O)CCNS(=O)(=O)c2ccc3c(c2)c(=O)n(C)c(=O)n3C)nc1,-0.3%
15,O=C(NCCc1ccccc1)c1ccc2c(c1)NC(=O)C(CS(=O)(=O)Cc1cccc(F)c1)N2 (stereo not drawn),-0.907%
16,Cc1ccc(CS(=O)(=O)CC2Nc3ccc(C(=O)NC4CCCC4)cc3NC2=O)cc1 (stereo not drawn),-0.216%
17,Cc1cccc(NC(=O)CSc2nc3[nH]ncc3c(=O)[nH]2)c1,5.01% (active)
18,COCCNC(=S)N1CCN(c2ncccn2)CC1,-1.93%
19,COc1ccc(COC(=O)C2=C(C)NC3=C(C(=O)CCC3)C2c2cccc([N+](=O)[O-])c2)cc1 (stereo not drawn),-0.575%
20,COc1ccc(NC(=O)Cn2nnc(-c3ccccc3NC(=O)c3cccc(C)c3)n2)cc1,-0.639%
21,Cn1ncc2c(NNC(=O)Cc3cccc4ccccc34)ncnc21,6.03% (active)
22,CC(=O)c1c(C)[nH]c(C(=O)Nc2cc(S(=O)(=O)N(C)C)ccc2C)c1C,0.871%
23,COc1ccc(NC(=S)NCc2cc(C)n(C)n2)cc1OC,2.25%
24,COc1cc2ccccc2cc1C(=O)Nc1ccc2c3c(cccc13)CC2,1.02%

row,SMILES,activation
1,O=C(c1ccc(CNS(=O)(=O)c2ccc(Cl)cc2)cc1)N1CCCC1,6.5% (active)
2,COc1cc(C2C(C#N)=C(N)Oc3c2c(C)nn3-c2ccccc2)ccc1OCC#N (stereo not drawn),0.152%
3,Cc1ccc(N2C(=O)CC(N3CCN(C(c4ccccc4)c4ccccc4)CC3)C2=O)c(Br)c1 (stereo not drawn),-0.0796%
4,O=C(NCc1nnc(SCC(=O)N2N=C(c3cccs3)CC2c2ccc(F)cc2)n1Cc1ccccc1)c1cccc(F)c1 (stereo not drawn),5.02% (active)
5,OCCC1CN(Cc2cccc(F)c2)CCN1C1CCCC1 (stereo not drawn),1%
6,Cn1ccc(CC(=O)N2CCOc3ccc(CN4CCCC4)cc3C2)c1,-0.228%
7,O=C(Nc1cc([N+](=O)[O-])ccc1Cl)c1cc(Cl)ccc1Cl,-0.475%
8,Nc1cccc(N=Cc2c(O)[nH]c(=S)[nH]c2=O)c1,-0.879%
9,COC(=O)C1=CN(CC2CCCO2)C=C(C(=O)OC)C1c1ccc(OC)c(O)c1 (stereo not drawn),1.3%
10,C=CCn1c(SCC(=O)NCc2ccco2)nc2sc3c(c2c1=O)CCC(C)C3 (stereo not drawn),-1.7%
11,O=C(Cc1cccs1)NCCS(=O)(=O)N1CCN(CCc2ccccc2)CC1,0.729%
12,COc1cccc(NC(=O)CN(C)S(=O)(=O)c2ccc3c(c2)SCC(=O)N3)c1,5.58% (active)
13,CCOC(=O)c1sc(NC(=O)CSc2nnc(-c3ccccc3)o2)c(C#N)c1C,-0.17%
14,CCOc1ccc2c(c1)=C/C(=C\c1[nH]c(=S)[nH]c1O)C(=O)N=2,-0.225%
15,COc1ccc([N+](=O)[O-])cc1NC(=O)C1CC(Cl)=CCC1C(=O)O (stereo not drawn),6.77% (active)
16,CCCOC1(C(F)(F)F)NC(=O)N(c2ccc(C(C)C)cc2)C1=O (stereo not drawn),10.8% (active)
17,CC1CCN(CC(=O)Nc2ccc(Cl)cc2)CC1,-1.21%
18,COc1cc([N+](=O)[O-])ccc1NC(=S)N1CCN(S(C)(=O)=O)CC1,0.0846%
19,Cc1c(N=C(Nc2ccccc2)Nc2ccccc2)c(=O)n(-c2ccccc2)n1C,-0.384%
20,O=C(O)c1c(CNC2CCCCC2)c2ccccc2n1Cc1ccc(Cl)cc1,-0.235%
21,COc1ccccc1NC(=O)C1CC12CCN(Cc1cccc(OCCO)c1)CC2 (stereo not drawn),-0.488%
22,COc1ccc(NC(=O)C2CCCN2C(=O)Nc2ccccc2)cc1 (stereo not drawn),2.01%
23,CCCCC(CCCC)=N/N=C1\NC(=O)C(CC(=O)O)S1 (stereo not drawn),-1.58%
24,COc1ccc(OC)c(NC(=O)CN(c2cccc(C)c2C)S(C)(=O)=O)c1,5.98% (active)

row,SMILES,activation
1,Cc1ccc(N2C(=O)C3ON(c4ccc(Cl)cc4)C(c4ccco4)C3C2=O)cc1 (stereo not drawn),-1.12%
2,COc1ccc(-n2c(SCC(=O)c3ccccc3)nc3sc4c(c3c2=O)CCCC4)cc1,-0.298%
3,COc1cccc(C(=O)NC(=S)Nc2ccccc2OC)c1,-0.111%
4,Cc1ccc(C(=O)COC(=O)c2ccc3nc(-c4ccccc4)c(-c4ccccc4)nc3c2)cc1,-0.519%
5,CCc1ccc(S(=O)(=O)N2CCCC(C(=O)c3ccc(OC)c(OC)c3)C2)s1 (stereo not drawn),0.139%
6,O=C(Cn1c(=S)nc2ccccn21)N1CCc2ccccc2C1,7.33% (active)
7,CC(=O)Cn1c(=O)c2c(nc3n2CCCN3c2ccc(Br)cc2)n(C)c1=O,5.99% (active)
8,C#CCN=Cc1c(O)n(CC)c(=S)n(CC)c1=O,-0.872%
9,COc1ccc(S(=O)(=O)N(C)CC(=O)Nc2cccc(C(F)(F)F)c2)cc1OC,1.26%
10,COCCn1c(C)cc(C(=O)CSc2nnc(-c3ccccc3)o2)c1C,9.35% (active)
11,NC(=O)c1nc(-c2cccc(Cl)c2)nc2c1[nH]c(=O)n2-c1ccccc1,-0.457%
12,O=C1N(CC2CCCCC2)CCN1c1ccc(C(F)(F)F)cn1,-0.812%
13,COc1cc2nc(-c3cccc(C(C)=O)c3)nc(Nc3ccc(N4CCOCC4)cc3)c2cc1OC,5.83% (active)
14,CN1CCN(CC(O)COCc2ccc3c(c2)OCO3)CC1 (stereo not drawn),10.1% (active)
15,CCOC(=O)C1=CN(Cc2ccc(Cl)cc2)C=C(C(=O)OCC)C1c1cc(Br)c(O)c(OC)c1,3.19%
16,COc1cccc2cc(C(=O)N(C)C)c(=O)oc12,5.93% (active)
17,CCCCOC(=O)C1=C(C)NC2=C(C(=O)CCC2)C1c1cccc([N+](=O)[O-])c1 (stereo not drawn),6.33% (active)
18,Cn1c(=NC(=O)CN2C(=O)c3ccccc3C2=O)sc2cc(F)cc(F)c21,0.254%
19,CCCNC(=O)c1ccc(Cl)cc1[N+](=O)[O-],1.13%
20,COc1cccc(N(C(=O)c2csnn2)C(C(=O)NC(C)(C)C)c2ccc(F)cc2)c1 (stereo not drawn),0.396%
21,COc1ccc(-c2cc(-c3cccs3)nc3sc(C(N)=O)c(N)c23)cc1,-1.24%
